# Compound activity (PubChem BioAssay)
# Shown are actives, neighbours in structure and some others; about 3.4% of the full set was active somewhere.
# MITF primary: inhibitors of human MITF; AlphaScreen MITF homodimerization, bead proximity signal; O75030; 650,000 compounds, 0.91% hits; AID 1259374; inhibition, % at 2.6 µM; in the data active = inhibition above about 50%;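 also: 0% = vehicle wells with protein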
# FBW7 act: activators of human E3 ligase FBW7. normalized activity (activation), % at 26.1 µM. Q969H0. 650,000 compounds, 0.13% hits. AlphaScreen FBW7–phospho-cyclin E peptide binding, activator screen; in the data active = normalized activity above about 1.9%;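 also: purified mutant Fbw7 with reduced substrate affinity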
# Target sequence (Q969H0 whole entry, looked up): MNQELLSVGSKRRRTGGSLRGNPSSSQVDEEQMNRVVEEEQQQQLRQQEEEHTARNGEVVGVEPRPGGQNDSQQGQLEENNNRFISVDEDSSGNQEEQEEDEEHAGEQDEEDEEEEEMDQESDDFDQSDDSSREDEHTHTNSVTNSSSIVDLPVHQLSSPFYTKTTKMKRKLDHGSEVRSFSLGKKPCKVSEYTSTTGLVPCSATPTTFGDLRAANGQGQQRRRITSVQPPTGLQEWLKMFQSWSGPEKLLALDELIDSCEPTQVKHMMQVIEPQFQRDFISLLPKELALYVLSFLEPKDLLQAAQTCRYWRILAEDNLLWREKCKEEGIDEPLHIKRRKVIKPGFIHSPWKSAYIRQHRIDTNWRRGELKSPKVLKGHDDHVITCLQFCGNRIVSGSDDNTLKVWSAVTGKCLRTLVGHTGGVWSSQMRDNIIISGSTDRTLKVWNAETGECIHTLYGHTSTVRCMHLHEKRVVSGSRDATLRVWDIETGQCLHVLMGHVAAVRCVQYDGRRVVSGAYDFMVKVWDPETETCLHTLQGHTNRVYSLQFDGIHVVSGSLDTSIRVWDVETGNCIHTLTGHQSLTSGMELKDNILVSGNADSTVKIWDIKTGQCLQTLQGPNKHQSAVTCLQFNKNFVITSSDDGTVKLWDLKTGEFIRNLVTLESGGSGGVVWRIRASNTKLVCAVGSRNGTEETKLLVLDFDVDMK
# GPR151 ag: activates the human receptor GPR151; activation, % at 11.2 µM; PathHunter beta-arrestin GPR151 cells, luminescence; Q8TDV0; 650,000 compounds, 1% hits; in the data active = activation above about 4.9%;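 also: 0% = median of compound wells and 100% = cells with positive control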
# TEAD-YAP inh: TEAD-YAP interaction inhibition; inhibition, % at 9.12 µM; 640,000 compounds, 1.4% hits; HEK-TIYL cells, TEAD-Gal4/YAP UAS-luciferase luminescence; in the data active = inhibition above about 32%;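 also: 0% = median of test compound wells and 100% = reference inhibitor wells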
# MITF inh conf: human MITF inhibition, confirmation; shares compounds with MITF primary; AlphaScreen MITF homodimerization, biotin/His-MITF beads; inhibition, % at 2.6 µM; 4,700 compounds, 16% hits; AID 1259372;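 active = inhibition above a cutoff derived from the DMSO control wells, cut at about 28% in these data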;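 also: 0% = MITF dimer wells with DMSO only; inhibitors lower the bead chemiluminescence by keeping MITF from dimerizing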
# AlphaScreen DR: AlphaScreen optical interference, dose response counter-screen. AID 1259373. AlphaScreen optical interference counterscreen, cell-free. IC50, µM. 480 compounds, 6% hits. shares compounds with MITF primary; call rule not given here
# AlphaScreen intf2: optically interferes with AlphaScreen signal. AID 1259376. shares compounds with MITF primary. LysRS AlphaScreen counterscreen, signal interference, triplicate. inhibition, % at 2.6 µM. 4,700 compounds, 7.6% hits;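 active = inhibition above a cutoff derived from the DMSO control wells, cut at about 30% in these data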
# Starred values were filed as active, the others as inactive; . = not tested or not shown.
SMILES,MITF primary,FBW7 act,GPR151 ag,TEAD-YAP inh,MITF inh conf,AlphaScreen intf2,others
CCC(=O)/C=C1/Sc2ccc(OC)cc2N1CC,3,0,-1,8,.,.,
CCOC(=O)c1[nH]c(C)c(C(=O)NCc2ccc(C)cc2)c1C,-5,0,1,-1,.,.,
c1ccc(C(c2nnnn2C2CCCC2)N2CCCCCC2)nc1 (stereo not given),0,-1,0,13,.,.,
CCC(CO)Nc1ccc2ncc(-c3ccc(C)cc3)n2n1 (stereo not given),14,0,0,24,.,.,
Clc1ccccc1CN1CCN(CC2CC3C=CC2C3)CC1 (stereo not given),74*,0,0,5,-5,2,
CC(=O)N/C(=C\c1ccccc1)C(=O)OCC(=O)OC(C)(C)C,54*,0,0,-8,14,12,
COc1ccc(NS(=O)(=O)c2ccc(NC(=O)C(OC)c3ccccc3)cc2)cc1 (stereo not given),1,0,1,-7,.,.,
COc1ccc(CCNCC(=O)N2c3ccccc3C(C)CC2(C)C)cc1 (stereo not given),14,0,0,4,.,.,
Cc1ncc(CO)c(/C=N/NC(=S)Nc2ccc(F)cc2)c1O,85*,-1,-2,-2,15,23,
COc1cccc(OC)c1C(=O)N1CCN(Cc2ccccc2[N+](=O)[O-])CC1,56*,0,0,-8,-1,-6,
COc1ccc(OC)c(Cc2nnc(CCC(=O)NC(C)Cc3cccs3)o2)c1 (stereo not given),3,0,-1,-47,.,.,
CCNC(=O)c1c(NC(=O)c2nc(S(C)(=O)=O)ncc2Cl)sc2c1CCCC2,3,0,0,-1,.,.,
CCN(C(=O)c1ccccn1)c1nc2c(s1)CCc1oc(C)cc1-2,77*,0,0,-17,37*,77*,
O=[N+]([O-])c1ccc(S(=O)(=O)N2CCN(Cc3ccccc3F)CC2)cc1,46,0,-1,-10,.,.,
FC(F)(F)c1ccccc1CN1CCN(C2C3CC4CC(C3)CC2C4)CC1 (stereo not given),76*,0,0,-2,15,11,
Fc1cccc(CN2CCN(CC3CC=CCC3)CC2)c1 (stereo not given),83*,0,3,-4,-1,-3,
C=CCN=c1scc(-c2ccc(O)c(C(N)=O)c2)n1/N=C/c1ccccc1OC,1,0,-1,-6,.,.,
CC1CCCN(C(=O)C2CCN(Cc3ccccc3F)CC2)C1 (stereo not given),67*,0,0,6,-12,-10,
Cc1cc(C(C)(C)C)ccc1OCCN(C)C,84*,0,2,2,25,9,
CC(=O)N1CCN(CC(=O)Nc2ccc3c(c2)OC(F)(F)O3)CC1,5,0,-1,3,.,.,
Cc1c(-c2ccccc2)c(=O)oc2ccc(O)cc12,80*,0,-1,-3,10,10,
NS(=O)(=O)c1ccc(CCNC(=O)CNS(=O)(=O)c2cccs2)cc1,80*,0,-1,6,-5,5,
Fc1ccccc1CN1CCN(Cc2ccc3ccccc3c2)CC1,75*,1,-1,0,-7,1,
O=C(c1ccccc1)N1CCN(Cc2ccccc2)CC1,13,0,4,4,.,.,
CN(C)CC(C)(C)CNCC(=O)Nc1ccc(OC(F)(F)F)cc1,55*,0,1,11,2,7,
SMILES,MITF primary,FBW7 act,GPR151 ag,TEAD-YAP inh,MITF inh conf,AlphaScreen intf2,others
COc1ccc(OC)c(S(=O)(=O)N(C)CC(=O)Nc2ccccc2F)c1,51*,0,-1,-1,20,8,
O=C(CNC1CCCCC1)Nc1c2c(nc3c1CCC3)CCC2,40,0,0,-7,.,.,
COc1cc2nc(Nc3cccnc3)nc(Nc3ccc(N4CCOCC4)cc3)c2cc1OC,-4,0,-2,7,.,.,
CCC(C)NCCOc1ccccc1F (stereo not given),53*,0,0,-7,-12,1,
CC(C)NC(=O)CSc1ccccc1C(=O)NCCCc1ccccc1,-5,0,-1,4,.,.,
CCN(CC)C(=O)CN(c1ccc(OC)cc1)S(=O)(=O)c1ccc(C)c([N+](=O)[O-])c1,8,0,0,12,.,.,
CNCC(=O)Nc1c2c(nc3c1CCC3)CCCC2,61*,0,0,0,-2,-1,
Cc1ccoc1C(=O)NCc1occc1C(=O)O,57*,0,-1,15,10,7,
O=C(N/N=C/c1ccc(F)cc1)c1cc2sccc2[nH]1,17,0,-1,49*,.,.,
COc1ccc(CN2CCN(C3CC4CCC3C4)CC2)cc1 (stereo not given),77*,1,0,-5,1,1,
COc1ccc(/C=N/Nc2nnc(Cc3ccccc3)c(=O)[nH]2)cc1OC,15,0,0,4,.,.,
CCOC(=O)/C(C#N)=C/c1ccc(OC(=O)c2ccccn2)cc1,61*,-1,-3,17,26,54*,
CCCNC(=O)C1CCC(CNS(=O)(=O)c2ccc(OC)cc2)CC1 (stereo not given),-10,0,-1,-3,.,.,
O=C(c1ccc(CS(=O)c2ccc(Cl)cc2)o1)N1CCOCC1 (stereo not given),7,0,0,-16,.,.,
COC(=O)c1ccccc1NC(=O)CN(C1CCCCC1)S(=O)(=O)c1ccc(F)cc1,1,0,0,-3,.,.,
Cn1c(SCc2ccccc2)nnc1C1CCCN(Cc2ccccn2)C1 (stereo not given),61*,0,0,-3,36*,93*,
CCN1/C(=C/C=C/c2oc3ccc(Cl)cc3[n+]2CC)Oc2ccc(Cl)cc21,1,0,0,6,.,.,
COc1ccc2c(c1)N(C)/C(=c1/s/c(=C3/C(=O)N(c4ccccc4Cl)N=C3C)n(Cc3ccccc3)c1=O)S2,13,0,0,-1,.,.,
CC(=O)N1CCN(c2ccc(NC(=O)c3ccccc3)cc2)CC1,38,0,-1,-49,.,.,
CCCCC[C@H](O)/C=C/[C@H]1C(=O)C[C@H](O)[C@@H]1C/C=C\CCCC(=O)OCC(O)CO (stereo not given in full),71*,.,1,.,-6,-3,
CCOC(=O)c1sc2nc(SCc3cc(F)cc4c3OCOC4)n(Cc3ccc(OC)cc3)c(=O)c2c1C,-21,0,-1,-7,.,.,
CCN(C(C)=O)c1nc(-c2ccc(Cl)cc2)cs1,-1,0,-1,-4,.,.,
Cc1ccc(NS(=O)(=O)c2cccc(C(=O)NNC(=O)NC3CCCCC3)c2)c(C)c1,71*,0,2,-1,4,13,
COc1cc(CN2CCN(Cc3ccccc3Cl)CC2)cc2c1OCO2,76*,0,-1,-2,15,12,
COc1cc(CN2CCN(Cc3cccnc3)CC2)cc2c1OCO2,68*,0,0,3,12,23,
O=C(/C=C/c1cccs1)N1CCN(c2ccc(-c3ccccn3)nn2)CC1,56*,-1,1,-8,104*,101*,
Cc1ccc(C)c(NC(=O)CNCC(C)(C)CN(C)C)c1,74*,0,0,-3,-3,-1,
O=C(Cc1cn(-c2ccc(Nc3ccncn3)nn2)c2ccccc12)NCCN1CCOCC1,-22,0,-1,-8,.,.,
